# Active and inactive are the calls of the source. How the calls were made is not given here.
# Assay: Immunotoxin (SS1P) sensitization/mitigation study. Vehicle arm (DMEM) (AID 1159513); further: potency means the concentration at half of the fitted maximal effect
# Settings: cell viability with vehicle (DMEM); series mostly up to 46.1 µM; activity, % of control (viability): at the top concentration
Structure (SMILES),Potency,"activity, % of control (viability)"
COC[C@H]1OC(=O)c2coc3c2[C@@]1(C)C1=C(C3=O)C2CCC(=O)[C@@]2(C)C[C@H]1OC(C)=O (stereo partly specified),16.6 µM (active),–
C[C@]12CCC(=O)C(O)=C1CC[C@@H]1[C@@H]2CC[C@]2(C)C(=O)CC[C@@H]12,–,95.9% (inactive)
C[C@@H]1[C@@H](C(=O)C[C@H]2O[C@@H]3O[C@]4(C)CC[C@@H]5[C@H](C)CC[C@@H]([C@H]2C)[C@@]35OO4)O[C@@H]2O[C@]3(C)CC[C@H]4[C@H](C)CC[C@@H]1[C@@]24OO3,0.209 µM (active),–
COC1(CS(=O)c2ccccc2)CCN(CCc2c[nH]c3ccc(F)cc23)CC1 (stereo unspecified),–,82.8% (inactive)
Cc1sc2c(c1C)C(c1ccc(Cl)cc1)=N[C@@H](CC(=O)OC(C)(C)C)c1nnc(C)n1-2,10.5 µM (active),–
CNC(=O)N1N=C(c2ccc(N)cc2)c2cc3c(cc2CC1C)OCO3 (stereo unspecified),5.26 µM (active),–
CC(O)(CS(=O)(=O)c1ccc(F)cc1)C(=O)Nc1ccc(C#N)c(C(F)(F)F)c1 (stereo unspecified),–,86.6% (inactive)

# Assay: High-throughput drug toxicity screening in the BPDCN cell line Cal-1 (AID 1224825)
# Settings: Cal-1 BPDCN cell viability, qHTS; at 45.8 µM (top of the series)
# Method in brief: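 CellTiter-Glo luminescence after 48 h compound exposure; percent activity scaled with DMSO as 100% and bortezomib (9.2 uM final) as 0%. Cal-1 cells seeded at 500/well in RPMI, 10% FBS, no phenol red.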
row,Structure (SMILES),viability (% of control)
1,O=c1[nH]c2ccccc2n1CCCN1CCC(n2c(=O)[nH]c3cc(Cl)ccc32)CC1,61.6%
2,C[C@@H]1O[C@@H](O[C@H]2C[C@@H](O)[C@]3(CO)[C@H]4[C@H](O)C[C@]5(C)[C@@H](C6=CC(=O)OC6)CC[C@]5(O)[C@@H]4CC[C@]3(O)C2)[C@H](O)[C@H](O)[C@H]1O,3.79%
3,CNC(=O)c1ccc(N2C(=S)N(c3ccc(C#N)c(C(F)(F)F)c3)C(=O)C23CCC3)cc1F,7.78%
4,Cc1cccc(C)c1NC(=O)CN1CCCC1=O,110%
5,COC[C@@H](NC(C)=O)C(=O)NCc1ccccc1,115%
6,CNCC(O)c1ccc(O)cc1 (stereo unspecified),114%
7,CN(C)CCc1ccc(O)cc1,108%
8,C[C@@H]1[C@@H](C(=O)C[C@H]2O[C@@H]3O[C@]4(C)CC[C@@H]5[C@H](C)CC[C@@H]([C@H]2C)[C@@]35OO4)O[C@@H]2O[C@]3(C)CC[C@H]4[C@H](C)CC[C@@H]1[C@@]24OO3,7.82%
9,COC1(CS(=O)c2ccccc2)CCN(CCc2c[nH]c3ccc(F)cc23)CC1 (stereo unspecified),80.6%
10,COc1ccc(C(=O)c2c(C)n(CCN3CCOCC3)c3ccccc23)cc1,101%
11,C=C(C)[C@H]1Cc2c(ccc3c2O[C@@H]2COc4cc(OC)c(OC)cc4[C@@H]2C3=O)O1,11.5%
12,Cc1sc2c(c1C)C(c1ccc(Cl)cc1)=N[C@@H](CC(=O)OC(C)(C)C)c1nnc(C)n1-2,2.41%
13,Fc1ccc(C(OCCN2CCN(CCCc3ccccc3)CC2)c2ccc(F)cc2)cc1,3.89%
14,Cn1cc(C2=C(c3cn(C4CCN(Cc5ccccn5)CC4)c4ccccc34)C(=O)NC2=O)c2ccccc21,14.5%
15,O=C(O)C(=O)c1cn(Cc2ccccc2)c2ccc(-c3ccc(OC(F)(F)F)cc3)cc12,118%
16,CNC(=O)N1N=C(c2ccc(N)cc2)c2cc3c(cc2CC1C)OCO3 (stereo unspecified),9.51%
17,CC(O)(CS(=O)(=O)c1ccc(F)cc1)C(=O)Nc1ccc(C#N)c(C(F)(F)F)c1 (stereo unspecified),3.75%
18,COc1ccc2c(c1OC)CN1CCc3cc4c(cc3C1C2)OCO4 (stereo unspecified),62.2%
19,Cc1cc(SCc2sc(-c3ccc(C(F)(F)F)c(F)c3)nc2C)ccc1OCC(=O)O,109%
